{"source": "PubChem BioAssay (EPA / NIEHS)", "note": "Where “and” joins values, the source holds several entries; their conditions need not be identical. Identical values can stand only once. Records with an inconclusive call do not appear. Some structures have more than one record in an assay (separate samples or runs), and their calls can disagree. Calls of active or inactive are those of the source. How the source made its calls: active means hit-call score of the fitted dose curve at least 0.9, where 1 is the maximum; inconclusive means response in the unintended direction; inactive means score below 0.9.", "data": [{"target": "Nuclear receptor subfamily 1 group I member 2 (Mus musculus) (UniProt O54915)", "sequence (O54915 whole entry, looked up)": "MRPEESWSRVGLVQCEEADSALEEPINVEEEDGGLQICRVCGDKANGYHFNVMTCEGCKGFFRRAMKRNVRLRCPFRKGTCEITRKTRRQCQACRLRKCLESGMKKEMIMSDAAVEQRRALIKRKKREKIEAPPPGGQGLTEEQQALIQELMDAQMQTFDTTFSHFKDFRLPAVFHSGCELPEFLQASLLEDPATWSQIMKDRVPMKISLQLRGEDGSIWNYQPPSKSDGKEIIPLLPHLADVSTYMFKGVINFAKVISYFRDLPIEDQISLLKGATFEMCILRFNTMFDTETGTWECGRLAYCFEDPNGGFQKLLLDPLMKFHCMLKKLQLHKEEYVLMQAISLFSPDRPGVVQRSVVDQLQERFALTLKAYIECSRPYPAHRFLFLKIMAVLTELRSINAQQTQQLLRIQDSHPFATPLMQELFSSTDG", "assay": "ATG_mPXR_XSP2: Attagene TRANS-FACTORIAL Multi-Species (XSP1) HepG2 Assay for mouse Pregnane X Receptor (PXR) (AID 2283831)", "protocol": "ATG_XSP2_multi-species_TRANS is a cell-based, multiplexed assay created by modifying the existing Attagene TRANS-FACTORIAL system to include a panel of nuclear receptors from some or all the following species: human (Homo sapiens), mouse (Mus musculus), frog (Xenopus laevis), zebrafish (Danio rerio), chicken (Gallus gallus), and turtle (Chrysemys picta). The ECOTOX-FACTORIAL format uses HepG2, a human liver cell line, with measurements taken at 24 hours after chemical dosing in a 24-well plate. Xsp2 included 3 nM 6-alpha-fluorotestosterone and 1.5 nM norgestrel to stimulate the androgen receptor.ATG_mPXR_XSP2 is one of 29 assay components measured or calculated from the ATG_XSP2_multi-species_TRANS assay. It is designed to make measurements of mRNA induction, a form of inducible reporter, as detected with fluorescence intensity signals by Reverse transcription polymerase chain reaction (RT-PCR) and Capillary electrophoresis technology.The assay endpoint ATG_mPXR_XSP2 was analyzed in the positive analysis fitting direction relative to DMSO as the negative control and baseline of activity. Using a type of inducible reporter, measures of mRNA for gain-of-signal activity can be used to understand the reporter gene at the transcription factor-level as they relate to the gene PXR. Furthermore, this assay endpoint can be referred to as a primary readout, because this assay has produced multiple assay endpoints where this one serves a reporter gene function. To generalize the intended target to other relatable targets, this assay endpoint is annotated to the nuclear receptor intended target family, where the subfamily is non-steroidal.\nHuman liver HepG2 cells are transiently transfected with multiple reporter transcription units (MRTUs) in 6-well plates using FuGene 6 reagent (Roche; 3 ml FuGene/1 mg DNA). The MRTU constructs are regulated by a cis-regulating element (promoter). […] A major difference between the CIS and TRANS system is that in CIS activities of endogenous TFs are measured, whereas the TRANS assay evaluates changes in activities of exogenous, chimeric NR-Gal4 proteins. […] At the end of 24 hour incubation, total RNA was isolated using TriZol reagent (Invitrogen). The isolated RNA is then reverse-transcribed using oligo(dT) primer and Mo-MLV reverse transcriptase (Invitrogen) with DNAse I (Ambion) treatment for 30 min. The one-tenth of the produced cDNA was amplified by PCR using Taq DNA polymerase (Invitrogen) and two reporter sequence-specific primers. The PCR products were fluorescently labeled by primer extension with 6-arboxyfluorescein (6-FAM) 5'-labeled reporter sequence-specific primer (2 min at 95 C, 20 s at 68 C and 10 min at 72 C) and these products were digested with 5U of HpaI (New England Biolabs) for 2h at 37 C. The fragments were purified using Qiaquick PCR columns (Qiagen), analyzed on an ABI 3130xL genetic analyzer (Applied Biosystems) with peak positions identified by using a set of X-rhodamine (ROX)-labeled MapMarker1000 molecular weight standards (BioVentures). The raw capillary electrophoresis data was processed using Attagraph software (Attagene).", "values": [{"smiles": "O=S(=O)(c1ccc(Cl)cc1)c1ccc(Cl)cc1", "AC50": "4.34 µM (active) and 2.83 µM (active)"}, {"smiles": "Clc1ccc(C2(Cn3cncn3)CC(Br)CO2)c(Cl)c1", "note": "(configuration not stated)", "AC50": "3.32 µM (active) and 1.59 µM (active)"}, {"smiles": "CC(C)(C)c1cc(O)ccc1O", "outcome": "inactive"}, {"smiles": "Oc1ccc(-c2ccccc2)cc1", "outcome": "inactive"}, {"smiles": "CC(C)(C)CC(C)(C)c1ccc(O)cc1", "outcome": "inactive"}, {"smiles": "CC(=O)C=C(C)C", "outcome": "inactive"}, {"smiles": "Oc1c(I)cc(I)cc1I", "outcome": "inactive", "AC50": "56.6 µM (active)"}, {"smiles": "C[C@]12CC[C@H](O)CC1=CC[C@@H]1[C@@H]2CC[C@]2(C)C(=O)CC[C@@H]12", "AC50": "6.42 µM (active) and 5.9 µM (active)"}, {"smiles": "CC(C)C1CCC(Cc2ccc(Cl)cc2)C1(O)Cn1cncn1", "note": "(configuration not stated)", "AC50": "715 nM (active) and 257 nM (active)"}, {"smiles": "CC12CC1(C)C(=O)N(c1cc(Cl)cc(Cl)c1)C2=O", "note": "(configuration not stated)", "AC50": "8.41 µM (active) and 6.41 µM (active)"}, {"smiles": "CC1(C)CCC(Cc2ccc(Cl)cc2)C1(O)Cn1cncn1", "note": "(configuration not stated)", "AC50": "2.82 µM (active)"}]}]}
